In PubChem BioAssay (NCATS):
Unmarked numbers belong to inactive results. Results filed as inconclusive are left out. Active and inactive are the calls of the source. Unless noted, the call rests on the fitted dose curve; in most records, active means well fitted curve in the direction sought with a large enough effect; inconclusive means small, poorly fitted or top-dose-only effect, or another doubt; inactive means no such curve, though single readings can be large; an effect the other way counts as inactive or inconclusive.

Key:
[1] = target: Lysosomal acid glucosylceramidase (Homo sapiens) (UniProt P04062); assay: Glucocerebrosidase-p2 (AID 348; in the data active means potency below about 10 µM; further: potency means the concentration at half of the fitted maximal effect); settings: purified GBA, blue fluorogenic substrate, 40 min
How it was run: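 Compounds titrated from 0.6 nM upwards against 0.2 nM enzyme in pH 5.9 citric acid/KH2PO4, taurocholate, tween-20; blue fluorogenic substrate 80 uM, 40 min room temperature, stopped and read Ex 365/Em 440 for AC50.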

[2] = AP1 Signaling Pathway (AID 357; active means well fitted curve in either direction with a large enough effect, not every such curve was filed as active;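 further: ME-180 reporter cells stimulated with EGF at its EC50 level; on the % scale 0 is the no-effect control and ±100 the full control effect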); settings: ME-180 AP-1-bla reporter, EGF-induced, beta-lactamase ratio, 5 h; at 7.69 µM (top of the series) unless noted
How it was run: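 A ratiometric CCF4 readout (405 nm excitation; 460 and 530 nm emission) quantified AP-1-driven beta-lactamase in ME-180 cells after 5 h with compound and EC50 EGF; AC50 values were derived for activators and inhibitors.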

[3] = target: Cytochrome P450 1A2 (Homo sapiens) (UniProt P05177); assay: p450-cyp1a2 (AID 410; calls by dose curve; further: potency means the concentration at half of the fitted maximal effect); settings: recombinant CYP1A2, luciferin-ME demethylation, luminescence; series mostly up to 57 µM
How it was run: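 20nM CYP1A2 with 100uM Luciferin-ME (at Km) in 100mM KPO4; compound preincubated 10 min, NADPH regeneration added, 60 min at room temperature. Luciferin quantified by luminescence after detection reagent; normalized to 57 uM furafylline.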

[4] = NFAT Signaling Pathway (AID 444; active means well fitted curve in either direction with a large enough effect, not every such curve was filed as active;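 further: carbachol stimulus at about its EC50 of 1 µM final; on the % scale 0 is the no-effect control and ±100 the full control effect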); settings: Jurkat NFAT-bla M1, carbachol, beta-lactamase ratio, 5 h; at 7.69 µM (top of the series) unless noted
How it was run: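 Jurkat cells with NFAT-driven β-lactamase reporter and co-expressed M1 receptor, stimulated with carbachol (final 1 uM, ~EC50), compound titration, 5 h at 37 °C. CCF4 loaded 1 h at RT; 460/530 nm ratio gave %activity and AC50.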

[5] = Stat Signaling Pathway (AID 446; active means well fitted curve in either direction with a large enough effect, not every such curve was filed as active;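 further: ME-180 cervical cancer cells given 40 pM IL-6 alongside compound; SIE-controlled beta-lactamase reporter measured as 460/530 nm FRET emission ratio; on the % scale 0 is the no-effect control and ±100 the full control effect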); settings: ME-180 SIE beta-lactamase reporter, IL-6 stimulated, 5 h; at 7.69 µM (top of the series) unless noted
How it was run: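 Screening format detects activators and inhibitors alike: ME-180 SIE-bla cells stimulated at 40 pM IL-6 for 5 hrs with compound, then dual-emission beta-lactamase read at 405 nm excitation.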

[6] = target: Glucocorticoid receptor (Homo sapiens) (UniProt P04150); assay: GR-GFP Redistribution (AID 450;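 active means compounds whose dose series gives a full or clear partial fitted curve of increased nuclear translocation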; further: potency means the concentration at half of the fitted maximal effect); settings: U2OS GR-GFP nuclear translocation, laser cytometry, 2 h
[7] = target: Glucocorticoid receptor (Homo sapiens) (UniProt P04150); assay: GR-EFC Redistribution (AID 451; calls by dose curve; further: potency means the concentration at half of the fitted maximal effect); settings: CHO-K1 GR-EFC translocation, beta-gal luminescence, 2 h
How it was run: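 CHO-K1 cells expressing nuclear EA and GR-ED fragments of b-gal; compounds titrated up to 46 uM final, 2 h at 37 C. GR nuclear translocation read as complemented b-gal luminescence after 1 h RT detection.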

[8] = target: Mitogen-activated protein kinase 10 (Mus musculus) (UniProt Q61831); assay: JNK3 AlphaScreen Assay (AID 530; active means well fitted curve in either direction with a large enough effect, not every such curve was filed as active;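 further: kinase came from lysate of stimulated human HepG2 cells; signal reports phosphorylation of biotinylated GST-cJun 1-79 at Ser73 with 10 µM ATP; on the % scale 0 is the no-effect control and ±100 the full control effect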); settings: JNK3 lysate, c-Jun phosphorylation; series mostly up to 57.1 µM
How it was run: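 Pre-activated (IL-1β/TNFα) JNK3 in HepG2 lysates phosphorylates biotin-GST-cJun(1-79), 10 uM ATP; anti-phospho-cJun(Ser73) AlphaScreen read at room temperature, pH 7.6 Tris buffer. Compounds pre-incubated 15 min as titrations.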

[9] = target: 3',5'-cyclic-AMP phosphodiesterase 4B (Homo sapiens) (UniProt Q07343); assay: qHTS Assay for Inhibitors of PDE-IV (AID 607; active means well fitted activation curve with a large enough effect in the main read-out, with a control signal flat, not every such curve was filed as active; further: % of control where 0% means no effect); settings: HEK293 ACTOne CNG channel cells, membrane potential fluorescence; series mostly up to 22.9 µM
How it was run: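 The readout is membrane depolarisation from a cAMP-sensing CNG channel, detected with a potential dye at ex 535/em 590. Cells were HEK293-derived (endogenous PDE-IV) at 1000 cells/well, titrated up to 22.9 uM final.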

[10] = target: Dual specificity protein kinase CLK4 (Homo sapiens) (UniProt Q9HAZ1); assay: qHTS Assay for Inhibitors of CDC-like Kinase 4 (Kinase-Glo Assay) (AID 1770); settings: recombinant Clk4, Kinase-Glo ATP depletion luminescence; series mostly up to 66.7 µM; further: nearly all actives have a fitted effect of over 65% in size; further: potency means the concentration at half of the fitted maximal effect
How it was run: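 Recombinant human Clk4 (25 nM) phosphorylated RS repeat peptide (100 uM) with 1 uM ATP in Tris pH 7.5/MgCl2/EGTA/DTT/Triton buffer for 4.5 h at room temperature. Residual ATP was quantified by Kinase-Glo luciferase luminescence.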

[11] = target: Dual specificity protein kinase CLK4 (Homo sapiens) (UniProt Q9HAZ1); assay: qHTS Assay for Inhibitors of CDC-like Kinase 4 (ADP-FP Assay) (AID 1795); settings: Transcreener ADP fluorescence polarization; series mostly up to 50 µM; further: on the % scale 0 is the no-effect control and ±100 the full control effect; nearly all actives have a fitted effect of over 60% in size
How it was run: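 Recombinant human Clk4 (6.25 nM) phosphorylated RS repeat peptide (100 uM) with 1 uM ATP in Tris pH 7.5/MgCl2/EGTA/DTT/Triton buffer for one hour. ADP was quantified by Transcreener competitive fluorescence polarization against an ADP calibration curve.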

[12] = target: Ubiquitin carboxyl-terminal hydrolase 1 (Homo sapiens) (UniProt O94782); assay: Inhibitors of USP1/UAF1: Pilot qHTS (AID 504865); settings: purified USP1/UAF1, Ub-rhodamine cleavage fluorescence; series mostly up to 54.9 µM;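 further: rhodamine fluorescence freed from ubiquitin-rhodamine substrate followed over time; top concentration of the series differs between compounds; on the % scale 0 is the no-effect control and ±100 the full control effect; nearly all actives have a fitted effect of over 35% in size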
How it was run: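 USP1/UAF1 complex (1nM) preincubated with compound 15 min at room temperature, then Ub-Rho substrate (150nM final) added. Fluorescence read kinetically at 480/540 nm, 6 reads every 60 seconds. Buffer: 50mM HEPES pH 7.8, 0.5mM EDTA, 0.1 mg/ml BSA, 1mM TCEP, 0.01% Tween-20.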

[13] = Primary qHTS for small molecule stabilizers of the endoplasmic reticulum resident proteome: Secreted ER Calcium Modulated Protein (SERCaMP) assay (AID 1508630); settings: SH-SY5Y GLuc-SERCaMP (Gaussia luciferase released on ER calcium loss) secretion, thapsigargin, luminescence; series mostly up to 38.4 µM; further: on the % scale 0 is the no-effect control and ±100 the full control effect
How it was run: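 GLuc-SERCaMP-expressing SH-SY5Y cells, pretreated 16 h with compound, are challenged with thapsigargin to empty ER calcium stores; after 4 h, coelenterazine is added directly to the medium and luminescence is imaged.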

[14] = target: Cytochrome P450 3A4 (Homo sapiens) (UniProt P08684); assay: qHTS Assay for Activators of Cytochrome P450 3A4 (AID 885); settings: recombinant CYP3A4, Luciferin-PPXE luminescence, 60 min; series mostly up to 57.1 µM; further: nearly all actives have a fitted effect of over 65% in size
How it was run: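 Steps: enzyme/substrate mix dispensed; compound added, 10 min RT; NADPH regeneration solution added, 60 min RT; luciferin detection buffer stops reaction; 20 min later luminescence measured.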

[15] = target: Dual specificity protein kinase CLK4 (Homo sapiens) (UniProt Q9HAZ1); assay: qHTS Assay for Inhibitors of CDC-like Kinase 4 (ADP-Glo Assay) (AID 1771); settings: recombinant CLK4, ADP-Glo luminescence; series mostly up to 80 µM; further: nearly all actives have a fitted effect of over 70% in size; further: potency means the concentration at half of the fitted maximal effect
How it was run: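 25 nM Clk4 with 100 uM RS repeat peptide and 1 uM ATP (final) in buffer with 2 mM MgCl2, 0.5 mM EGTA, 2.5 mM DTT, 0.01% Triton X-100; 1 h at room temperature; ADP-Glo luminescence for ADP formed.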

[16] = target: Cytochrome P450 3A4 (Homo sapiens) (UniProt P08684); assay: qHTS Assay for Inhibitors and Substrates of Cytochrome P450 3A4 (AID 884); settings: recombinant CYP3A4, Luciferin-PPXE luminescence; series mostly up to 57.1 µM; further: potency means the concentration at half of the fitted maximal effect; nearly all actives have a fitted effect of over 50% in size
How it was run: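 20 nM human CYP3A4 with 25 uM Luciferin-PPXE (at KM) in 200 mM KPO4, preincubated 10 min with compound; NADPH regeneration started a 60 min RT reaction. Luciferin detected by luminescence, normalized to 57 uM ketoconazole as full inhibition.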

[17] = qHTS Assay for Identification of Small Molecule Agonists for Hypoxia Response Element Signaling Pathway (AID 914; active means well fitted activation curve with a large enough effect in the signal ratio, with a control signal flat, not every such curve was filed as active; the % refers to the signal ratio; further: potency means the concentration at half of the fitted maximal effect; on activation: % of control where 0% means no effect); settings: ME-180 (cervical carcinoma) HRE-bla reporter, beta-lactamase ratio, CoCl2, 17 h; activation: stronger effect = higher value
How it was run: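 AC50 values come from titration-series %Activity, taken as the 460/530nm ratio of CCF4 fluorescence (excitation 405nm). CellSensor HRE-bla ME-180 cells were treated 17 hours at 37 C with compound plus an EC50 level of CoCl2.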

Sequence of Dual specificity protein kinase CLK4 (Homo sapiens) (Q9HAZ1 whole entry, looked up): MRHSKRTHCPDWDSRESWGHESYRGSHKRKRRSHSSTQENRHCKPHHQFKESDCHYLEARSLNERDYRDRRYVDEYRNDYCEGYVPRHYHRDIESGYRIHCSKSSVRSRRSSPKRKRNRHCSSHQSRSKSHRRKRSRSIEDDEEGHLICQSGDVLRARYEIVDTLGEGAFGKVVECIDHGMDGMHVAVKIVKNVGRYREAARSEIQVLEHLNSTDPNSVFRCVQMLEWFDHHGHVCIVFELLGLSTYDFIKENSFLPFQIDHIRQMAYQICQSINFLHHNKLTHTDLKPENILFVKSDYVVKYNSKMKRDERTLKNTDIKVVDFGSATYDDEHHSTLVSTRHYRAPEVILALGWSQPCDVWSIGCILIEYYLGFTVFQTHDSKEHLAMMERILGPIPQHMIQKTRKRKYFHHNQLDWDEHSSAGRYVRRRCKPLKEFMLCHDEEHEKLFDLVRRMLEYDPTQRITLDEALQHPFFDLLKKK
Sequence of Ubiquitin carboxyl-terminal hydrolase 1 (Homo sapiens) (O94782 whole entry, looked up): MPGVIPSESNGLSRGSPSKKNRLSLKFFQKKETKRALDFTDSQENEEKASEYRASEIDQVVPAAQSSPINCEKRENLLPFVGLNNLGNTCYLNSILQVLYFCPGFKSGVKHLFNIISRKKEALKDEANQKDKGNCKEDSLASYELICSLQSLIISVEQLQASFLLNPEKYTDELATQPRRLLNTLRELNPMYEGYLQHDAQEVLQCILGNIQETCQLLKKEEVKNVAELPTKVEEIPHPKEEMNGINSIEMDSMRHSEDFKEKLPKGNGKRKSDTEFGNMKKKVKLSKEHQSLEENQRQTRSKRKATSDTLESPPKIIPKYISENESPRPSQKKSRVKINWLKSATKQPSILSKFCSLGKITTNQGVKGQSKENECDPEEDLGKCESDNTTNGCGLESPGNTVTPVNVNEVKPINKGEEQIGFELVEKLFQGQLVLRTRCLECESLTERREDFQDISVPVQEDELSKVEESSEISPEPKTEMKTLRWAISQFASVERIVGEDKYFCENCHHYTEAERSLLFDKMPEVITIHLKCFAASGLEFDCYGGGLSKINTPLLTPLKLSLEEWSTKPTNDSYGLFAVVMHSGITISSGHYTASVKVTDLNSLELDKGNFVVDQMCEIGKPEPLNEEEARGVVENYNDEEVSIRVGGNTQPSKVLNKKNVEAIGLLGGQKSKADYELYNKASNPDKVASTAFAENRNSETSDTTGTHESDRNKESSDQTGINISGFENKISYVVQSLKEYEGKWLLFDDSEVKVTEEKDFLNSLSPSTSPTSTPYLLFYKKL
Sequence of Lysosomal acid glucosylceramidase (Homo sapiens) (P04062 whole entry, looked up): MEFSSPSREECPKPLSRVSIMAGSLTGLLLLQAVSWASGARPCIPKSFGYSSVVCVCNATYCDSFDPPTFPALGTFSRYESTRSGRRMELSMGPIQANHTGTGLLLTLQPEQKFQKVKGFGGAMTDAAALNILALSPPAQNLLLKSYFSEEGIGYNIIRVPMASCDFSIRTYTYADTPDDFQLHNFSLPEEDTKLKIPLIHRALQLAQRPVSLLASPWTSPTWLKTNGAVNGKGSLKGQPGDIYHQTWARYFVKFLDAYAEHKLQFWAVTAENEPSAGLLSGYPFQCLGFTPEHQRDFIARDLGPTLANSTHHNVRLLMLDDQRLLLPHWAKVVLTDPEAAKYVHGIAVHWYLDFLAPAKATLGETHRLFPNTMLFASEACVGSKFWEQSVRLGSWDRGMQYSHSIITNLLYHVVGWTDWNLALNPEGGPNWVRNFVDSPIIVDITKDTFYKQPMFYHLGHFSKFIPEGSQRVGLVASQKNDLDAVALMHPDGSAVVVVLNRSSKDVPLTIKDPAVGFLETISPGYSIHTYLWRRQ
Sequence of 3',5'-cyclic-AMP phosphodiesterase 4B (Homo sapiens) (Q07343 whole entry, looked up): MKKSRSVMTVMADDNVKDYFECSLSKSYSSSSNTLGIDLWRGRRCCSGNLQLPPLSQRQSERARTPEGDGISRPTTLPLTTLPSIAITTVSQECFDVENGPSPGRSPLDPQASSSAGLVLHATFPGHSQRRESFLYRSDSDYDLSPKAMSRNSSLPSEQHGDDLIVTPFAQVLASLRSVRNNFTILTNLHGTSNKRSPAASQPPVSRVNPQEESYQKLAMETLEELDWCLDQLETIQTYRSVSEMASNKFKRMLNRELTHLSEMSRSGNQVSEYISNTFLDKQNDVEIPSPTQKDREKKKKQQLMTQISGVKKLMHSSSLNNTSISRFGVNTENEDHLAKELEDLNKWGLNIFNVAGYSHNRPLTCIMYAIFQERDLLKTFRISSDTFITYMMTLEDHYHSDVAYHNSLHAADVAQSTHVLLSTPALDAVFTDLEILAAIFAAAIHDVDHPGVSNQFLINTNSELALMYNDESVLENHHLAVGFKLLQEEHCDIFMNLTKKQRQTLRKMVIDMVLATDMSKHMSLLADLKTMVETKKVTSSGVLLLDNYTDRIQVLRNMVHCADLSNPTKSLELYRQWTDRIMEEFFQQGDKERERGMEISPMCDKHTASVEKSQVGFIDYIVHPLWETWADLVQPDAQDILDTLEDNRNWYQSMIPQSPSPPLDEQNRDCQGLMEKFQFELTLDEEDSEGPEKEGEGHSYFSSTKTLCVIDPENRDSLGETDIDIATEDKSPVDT
Sequence of Cytochrome P450 3A4 (Homo sapiens) (P08684 whole entry, looked up): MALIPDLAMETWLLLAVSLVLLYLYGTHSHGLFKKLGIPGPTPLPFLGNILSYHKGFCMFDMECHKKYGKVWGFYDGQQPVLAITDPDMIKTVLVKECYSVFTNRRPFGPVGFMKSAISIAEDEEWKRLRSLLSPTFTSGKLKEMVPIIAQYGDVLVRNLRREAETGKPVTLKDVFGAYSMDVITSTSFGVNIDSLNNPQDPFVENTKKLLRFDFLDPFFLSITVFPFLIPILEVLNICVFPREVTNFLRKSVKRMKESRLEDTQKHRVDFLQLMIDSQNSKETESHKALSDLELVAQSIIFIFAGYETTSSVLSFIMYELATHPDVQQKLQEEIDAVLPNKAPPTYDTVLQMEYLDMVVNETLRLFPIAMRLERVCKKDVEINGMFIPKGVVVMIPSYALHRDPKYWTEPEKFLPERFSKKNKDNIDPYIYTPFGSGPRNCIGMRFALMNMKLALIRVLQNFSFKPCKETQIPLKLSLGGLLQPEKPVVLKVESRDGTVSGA
Sequence of Cytochrome P450 1A2 (Homo sapiens) (P05177 whole entry, looked up): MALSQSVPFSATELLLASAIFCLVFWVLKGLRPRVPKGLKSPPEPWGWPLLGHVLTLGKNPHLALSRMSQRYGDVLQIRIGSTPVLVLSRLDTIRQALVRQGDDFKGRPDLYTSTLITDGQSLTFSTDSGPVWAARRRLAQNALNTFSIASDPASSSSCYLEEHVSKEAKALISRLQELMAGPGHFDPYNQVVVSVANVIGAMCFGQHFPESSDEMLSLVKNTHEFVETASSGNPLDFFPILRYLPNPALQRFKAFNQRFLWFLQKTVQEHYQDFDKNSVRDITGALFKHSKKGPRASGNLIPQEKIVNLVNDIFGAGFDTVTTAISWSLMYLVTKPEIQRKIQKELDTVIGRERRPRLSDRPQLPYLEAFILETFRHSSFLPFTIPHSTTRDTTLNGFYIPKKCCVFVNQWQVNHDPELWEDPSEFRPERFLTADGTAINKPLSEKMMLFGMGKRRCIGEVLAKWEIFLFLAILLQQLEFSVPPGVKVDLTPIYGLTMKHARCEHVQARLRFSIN
Sequence of Glucocorticoid receptor (Homo sapiens) (P04150 whole entry, looked up, the tested form may be a part): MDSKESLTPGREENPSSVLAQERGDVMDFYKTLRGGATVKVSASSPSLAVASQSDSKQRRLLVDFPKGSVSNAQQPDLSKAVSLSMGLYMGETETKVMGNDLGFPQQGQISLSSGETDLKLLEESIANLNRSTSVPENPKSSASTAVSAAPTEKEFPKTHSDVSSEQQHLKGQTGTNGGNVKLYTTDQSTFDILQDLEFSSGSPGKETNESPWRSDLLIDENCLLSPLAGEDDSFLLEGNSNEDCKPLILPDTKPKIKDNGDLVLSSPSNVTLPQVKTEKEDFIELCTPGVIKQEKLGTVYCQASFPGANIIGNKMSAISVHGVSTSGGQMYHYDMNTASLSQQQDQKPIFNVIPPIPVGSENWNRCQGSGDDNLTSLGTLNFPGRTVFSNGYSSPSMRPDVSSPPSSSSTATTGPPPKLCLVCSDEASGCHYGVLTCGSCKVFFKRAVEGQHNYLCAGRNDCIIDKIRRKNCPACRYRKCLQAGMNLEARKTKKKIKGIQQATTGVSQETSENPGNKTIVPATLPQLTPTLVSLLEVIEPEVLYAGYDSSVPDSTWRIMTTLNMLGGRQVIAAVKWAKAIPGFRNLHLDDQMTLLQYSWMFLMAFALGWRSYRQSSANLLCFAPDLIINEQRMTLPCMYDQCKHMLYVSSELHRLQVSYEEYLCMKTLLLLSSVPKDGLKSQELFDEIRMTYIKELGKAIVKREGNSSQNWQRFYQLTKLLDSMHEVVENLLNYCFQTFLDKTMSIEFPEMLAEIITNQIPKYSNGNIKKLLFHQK

Compound	Potency [1] [µM]	activity change, negative = inhibition [2] [%]	Potency [3]	activity change, negative = inhibition [4]	activity, negative = inhibition [5] [%]	Potency [6] [µM]	Potency [7] [µM]	Potency [8]	Potency [9]	Potency [10]	Potency [11]	Potency [12]	outcome [13]	Potency [14]	Potency [15]	Potency [16]	Potency [17]	activation [17] [%]
COc1ncc2nc(-c3ccc(F)cc3)c(=O)n(CCc3ccccc3)c2n1	> 11.4	-6.05	0.398 µM (active)	-8.98%	-5.82	> 9.22	> 46	inactive	inactive	inactive	inactive	inactive	inactive					
CC(=O)NCCNc1ncnc2ccc(-c3ccccc3Cl)cc12	> 11.4			-0.746%	-1.74	> 46	> 46	inactive		15.8 µM (active)		inactive	inactive	inactive	15.8 µM (active)			
COc1ccccc1CNc1cc(-c2ccoc2)ncn1	> 11.4	-15.7	15.8 µM (active)	-9.53%	6.29	> 46	> 46	inactive	inactive	inactive	inactive	inactive	inactive	inactive				
CN(C)c1ccc(-c2ccc3ncnc(NC4CC4)c3c2)cc1	> 11.4		0.2 µM (active)	-2.46%	-20.9	> 46	> 46	inactive	inactive	3.55 µM (active)		inactive	inactive	inactive	7.94 µM (active)	3.16 µM (active)		
CN(C)c1ncc2nc(-c3ccc(F)cc3)c(=O)n(CCc3ccccc3)c2n1	> 11.4		2.51 µM (active)	162% [activator] (active)		> 9.22	> 46		inactive	inactive		inactive	inactive		inactive		1 µM (active)	
CN(C)c1ccc(-c2ccc3ncnc(N(C)Cc4ccco4)c3c2)cc1	> 11.4	-28.7			-0.793	> 46	> 46	inactive	inactive	8.91 µM (active)		inactive	inactive		7.08 µM (active)			-3.37
FC(F)(F)c1ccccc1-c1cc(NCc2cccnc2)ncn1	> 11.4	-2.3	3.98 µM (active)	4.08%	-3	> 46	> 46	inactive	inactive	inactive	inactive	inactive	inactive	inactive				
